Data as given in PubChem BioAssay AID738 (SRMLSC, 2007).
About 4,900 (5%) of roughly 98,000 compounds were called active. No stated cut-off is given here; in the data, active means inhibition above about 30%; inactive means the rest. The sample as a whole holds a higher share of actives than the screen did.

Test: yeast control strain growth suppression – counter-screen for post-Golgi transport modulator project, primary screen (AID 738)
Conditions: efflux-deficient yeast background strain, growth absorbance A615, 16 h; at 10 µM; active compounds read high

Row | SMILES | inhibition
1 | CCOC(=O)CSc1nnc(-c2ccncc2)o1 | 2.24% (inactive)
2 | CNC(=S)N1N=C(c2ccccc2)CC1c1ccc(Br)cc1 (configuration not stated) | 80.4% (active)
3 | O=C(CSc1nnc(Cc2ccccc2)n1-c1ccccc1)N1CCOCC1 | -1.82% (inactive)
4 | Cc1n[nH]c(=S)n1/N=C/c1ccc(Br)o1 | 49.4% (active)
5 | Cc1c(NC(=O)/C=C/C(=O)O)cccc1[N+](=O)[O-] | 6.96% (inactive)
6 | O=C(CN1CCN(S(=O)(=O)c2ccc(Cl)s2)CC1)NCc1ccc(Cl)cc1 | 15.8% (inactive)
7 | COc1ccc(C(=O)Oc2cc(/C=N/NS(=O)(=O)c3ccc(C)cc3)ccc2OC)cc1 | 4.53% (inactive)
8 | CON(C)S(=O)(=O)c1ccc2c(c1)NC(=O)C1CCCN21 (configuration not stated) | -2.22% (inactive)
9 | Cc1cc2cc(CN(Cc3cccs3)Cc3nnnn3CC3CCCO3)c(=O)[nH]c2cc1C (configuration not stated) | 37.9% (active)
10 | COc1ccc(-c2nc(CCNC(=O)c3ccc(Br)o3)cs2)cc1 | 36.5% (active)
11 | CN1CCN(c2nc3c(c(=O)[nH]c(=O)n3C)n2Cc2cccc3ccccc23)CC1 | 9.64% (inactive)
12 | C=CCn1c(SCC(=O)NCc2ccccc2)nnc1-c1cc(Br)ccc1O | 1.48% (inactive)
13 | Cc1csc(=NC(=O)c2ccccc2)n1CCO | 7.5% (inactive)
14 | O=C(c1cc(-c2ccc(O)cc2)on1)N1CCCc2ccccc21 | 23.4% (inactive)
15 | CC(C)(C)Cc1nnc(NC(=O)c2cc(-c3ccccc3)nc3ccccc23)s1 | 9.13% (inactive)
16 | O=C(Cn1cc2c(n1)CCCCC2)NCCN1CCOCC1 | -2.81% (inactive)
17 | CC(=O)Nc1cc2ccc(OC(C)=O)cc2oc1=O | -1.59% (inactive)
18 | CCCCNC(=S)NNC(=O)c1cc(C)on1 | 6.93% (inactive)
19 | O=C(CSc1nc2ccccc2o1)N1c2ccccc2Sc2ccc(Cl)cc21 | 17% (inactive)
20 | CC(C)NC(=O)c1ccc(Sc2ccccc2)c([N+](=O)[O-])c1 | -2.82% (inactive)
21 | CCOC(=O)c1sc(C)c2c1NC(C)(c1cccc3ccccc13)NC2=O (configuration not stated) | 30.4% (active)
22 | CCCCSc1[nH]c(=O)c(C(=O)OCC)cc1C#N | -5.6% (inactive)
23 | CCOc1ccc2[nH]c(=O)c(CN(Cc3nnnn3Cc3ccccc3)CC3CCCO3)cc2c1 (configuration not stated) | 0.14% (inactive)

Row | SMILES | inhibition
24 | Cc1nc(-c2ccccc2)sc1-c1nc(-c2ccccc2)ncc1S(=O)(=O)c1ccccc1 | 12% (inactive)
25 | CSc1nc(N)c(C#N)c(-c2ccccc2Cl)c1C#N | 68.3% (active)
26 | c1ccc2c(CSCc3nc4ccccc4[nH]3)cccc2c1 | 14.3% (inactive)
27 | N/C(=N\OC(=O)Nc1ccc(Cl)c(Cl)c1)c1ncc(C(F)(F)F)cc1Cl | 13.3% (inactive)
28 | CC(=O)Nc1ccccc1C(=O)C(=O)Nc1ccc(F)cc1 | 4.22% (inactive)
29 | CCOC(=O)N1CCN(C(=O)CN(c2ccc(C)c(C)c2)S(=O)(=O)c2ccccc2)CC1 | -2.62% (inactive)
30 | Cc1c(C#N)c(NC(=O)c2ccccc2)n(Cc2ccccc2)c1C | 8.33% (inactive)
31 | CC(=O)c1ccc2c(c1)c1ccccc1n2CC(C)C | 23.7% (inactive)
32 | CC1=NN(C(=O)c2ccccc2Br)C(O)(c2cccnc2)C1 (configuration not stated) | 9.36% (inactive)
33 | CCOC(=O)C1CN(S(=O)(=O)c2ccc(F)cc2)C1 | -2.08% (inactive)
34 | CC1=CC(C)(C)N(C(=O)CSc2nccn2C)c2cc(C)ccc21 | 1.07% (inactive)
35 | Cc1nc(SCC(=O)Nc2cc(C)on2)c2c(C)c(C)sc2n1 | -1.7% (inactive)
36 | Cc1cccc(NC(=O)CN2CCCN(S(=O)(=O)c3ccc(Br)s3)CC2)c1 | 41.2% (active)
37 | COc1ccccc1N1CCN(C(=O)c2cc(-c3ccc(Br)cc3)on2)CC1 | 33.2% (active)
38 | Cc1cc2ccccc2n1CCNC(=O)COc1ccc2ccccc2c1 | 44.7% (active)
39 | Cn1nc(-c2ccccc2)c(-c2nc(-c3ccc(Cl)cc3)no2)c1Cl | -5.95% (inactive)
40 | O=C(CCC(=O)c1cccs1)NCc1ccccc1 | -10% (inactive)
41 | CCOC(=O)C1Cn2c(nc3c(c2=O)C(C)(CC)Cc2ccccc2-3)S1 (configuration not stated) | 39.9% (active)
42 | COc1ccc(NC(C)=O)cc1NC(=O)CN1CCN(c2ccccn2)CC1 | 18.6% (inactive)
43 | COc1ccc(-c2n[nH]c(C)c2-c2ccc(OC)c(OC)c2)c(O)c1 | 15% (inactive)
44 | CCNC(=S)Nc1cccc(Cl)c1C | 3.81% (inactive)
45 | Cc1ccnc(N2CCN(C(=O)CSc3nc4ccccc4nc3N3CCCCC3)CC2)c1 | 42.9% (active)
46 | Cc1cc(C)nc(NC(=O)C(C)N2C(=O)c3ccccc3C2=O)n1 (configuration not stated) | -0.16% (inactive)

Row | SMILES | inhibition
47 | CCOc1[nH]n(-c2ccc(Cl)cc2)c(=O)c1C=Nc1ccc(O)cc1 | 1.52% (inactive)
48 | O=C(c1ccc(Cl)cc1)c1ccc(OCC(O)CN2CCCCC2)cc1 (configuration not stated) | 7.05% (inactive)
49 | CCC1(C)Cc2c(sc3nnn(CC(=O)Nc4ccc(Cl)cc4)c(=O)c23)CO1 (configuration not stated) | 6.74% (inactive)
50 | Cc1ccc(Cn2c(C)nc3c(c2=O)c2nc4ccccc4nc2n3Cc2ccco2)cc1 | 20.3% (inactive)
51 | O=C(O)c1ccc(NS(=O)(=O)c2cccc3nsnc23)cc1 | 18% (inactive)
52 | COc1ccc(C2CC(=O)Nc3sc(=N)c4c(N)c(C#N)c(N)nc4c32)cc1OC (configuration not stated) | 24.2% (inactive)
53 | O=C(CSc1nnnn1C1CCCC1)Nc1ccc2c(c1)OCCO2 | -2.44% (inactive)
54 | COc1ccc(/C(O)=C2\C(=O)C(=O)N(Cc3ccco3)C2c2ccc(OC)cc2OC)cc1 (configuration not stated) | -3.5% (inactive)
55 | COC(=O)C1=C(C)Nc2ncnn2C1c1cccnc1 (configuration not stated) | 15% (inactive)
56 | Cc1cc(N)n2nc(-c3ccc(C(C)(C)C)cc3)cc2n1 | 31% (active)
57 | Cc1cccc(NC(=S)N2CCC(c3nc4ccccc4s3)CC2)c1 | 10.4% (inactive)
58 | CN(CC(=O)Nc1cccc2c1CCCC2)S(=O)(=O)c1ccc(Cl)cc1 | -4.31% (inactive)
59 | N/C(=N\OC(=O)c1cc(-c2ccccc2)nc2ccccc12)c1ccncc1 | 13.9% (inactive)
60 | CCOc1ccc2nc(N3CCCN(C(=O)Nc4ccccc4C)CC3)c(C#N)cc2c1 | 56.8% (active)
61 | CCOC(=O)C1=C(C)NC(C)=C(C(=O)OCC)C1c1ccccn1 | -6.97% (inactive)
62 | CCOC(=O)N1CCN(C(=O)c2ccc(S(=O)(=O)c3ccc(C)cc3)c(NC(C)=O)c2)CC1 | 7.81% (inactive)
63 | COc1ccc(CCn2nnnc2C(c2ccccc2)N2CCN(C)CC2)cc1OC (configuration not stated) | 22.5% (inactive)
64 | COc1ccccc1NC(=O)[C@H](COCc1ccccc1)NC(=O)OC(C)(C)C | 5.88% (inactive)
65 | Cc1cccc(-n2ncc(C#N)c2-n2cccc2)c1 | 20.2% (inactive)
66 | Cc1c(C(=O)N2CC(C)OC(C)C2)sc2nc(-c3ccccc3)cn12 (configuration not stated) | 7.66% (inactive)
67 | Clc1ccccc1-c1cc(COc2ccc3ccccc3c2)no1 | 1.75% (inactive)
68 | Cc1ccccc1CS(=O)(=O)CC1(O)CCN(C(=O)c2cccc(C(F)(F)F)c2)CC1 | 4.49% (inactive)
69 | CC(=O)OCc1cc2cc(C)ccc2[nH]c1=O | -5.13% (inactive)

Row | SMILES | inhibition
70 | COc1ccc(C)cc1NC(=O)CCC(=O)Nc1nnc(C(F)(F)F)s1 | 0.61% (inactive)
71 | O=c1cc(-c2ccccc2)nc(N2CCCCC2)[nH]1 | 45% (active)
72 | Fc1ccccc1/C=C1\CCCC2=C1Nc1ncnn1C2c1ccccc1F (configuration not stated) | 35.8% (active)
73 | CC(=O)Nc1cc(C(=O)O)ccc1S(=O)(=O)c1ccc(Cl)cc1 | 8.39% (inactive)
74 | Cc1ccc(-c2ccnc3nc(Sc4ncc(C(F)(F)F)cc4Cl)nn23)cc1 | 36.2% (active)
75 | CCOC(=O)c1cc2cc(C)ccc2[nH]1 | 10.2% (inactive)
76 | Cc1cccc2cc(CN(Cc3cccs3)C(c3nnnn3C3CCCC3)C(C)C)c(=O)[nH]c12 (configuration not stated) | 23% (inactive)
77 | COc1ccc(NC(=O)COC(=O)Cn2c(C)nc3ccccc32)cc1OC | 1.03% (inactive)
78 | Cc1ccc(SCC(=O)NC(=O)NCc2ccco2)c(C)c1 | 2.9% (inactive)
79 | COc1cc(/C=N\NC(=O)C2C(=O)NCC2c2ccccc2)cc(OC)c1O (configuration not stated) | -0.14% (inactive)
80 | CCC(=O)c1ccc(OCC(O)CN2C(=O)NC(C)(C)C2=O)cc1 (configuration not stated) | 7.58% (inactive)
81 | NC(=O)COc1ccc(/C=N/NC(=O)C2CCCN2S(=O)(=O)c2ccc(Cl)cc2)cc1 (configuration not stated) | 18.9% (inactive)
82 | COc1cccc(NC(=O)c2nn(C34CC5CC(CC(C5)C3)C4)cc2[N+](=O)[O-])c1 | 26.5% (inactive)
83 | Cn1c(=O)n(C)c2cc(S(=O)(=O)N3CCCc4ccccc43)ccc21 | -3.51% (inactive)
84 | COc1ccccc1N1CCN(C(=O)c2cc(-c3ccc(Cl)c(Cl)c3)on2)CC1 | 2.68% (inactive)
85 | Cc1ccc(N(NC(=O)C(C)(C)O)C(=O)c2ccccc2)cc1C | 0.77% (inactive)
86 | CCOc1cc(/C=N/O)cc(Br)c1OC | 9.73% (inactive)
87 | COc1cc(CNCc2cccs2)cc(Br)c1OC | -5.39% (inactive)
88 | Cc1sc(NC(=O)C2C3CCC(O3)C2C(=O)O)c(C(=O)OC(C)C)c1-c1ccc(Cl)cc1 (configuration not stated) | 16.9% (inactive)
89 | Nc1c(-c2cccc(Cl)c2)cnn1-c1cccc([N+](=O)[O-])c1 | 4.05% (inactive)
90 | COc1cccc(N2CCN(C(=O)Nc3ccc4c(c3)NC(=O)CO4)CC2)c1 | 4.59% (inactive)
91 | CN1C2CCC1/C(=C\c1ccccc1Cl)C(=O)/C2=C\c1ccccc1Cl | 25.3% (inactive)
92 | O=C(c1ccccn1)c1ncc(C(F)(F)F)cc1Cl | 5.57% (inactive)
